The list is not random: actives were taken first. Their share in the collection is about 10%.
BAZ2B block = blocks human BAZ2B; Q9UIF8; AlphaScreen BAZ2B-H3K14Ac peptide displacement; Potency, µM (series often up to 114 µM), usual class: inhibitors; hit rate 4.4% among 360,000; AID 504333; note: nearly all actives have a fitted effect of over 60% in size
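AlphaScreen displacement: compounds (up to 110uM) incubated 30 min at room temperature with a preformed 50 nM BAZ2B/50 nM biotinylated H3K14Ac peptide complex in PBS pH 7.4 with Tween-20. Donor and acceptor beads at 10 ug/mL final added, 20 min light-protected before reading.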
G9a block = G9a (human) methyltransferase inhibition | Q96KQ7 | G9a H3K9 monomethylation, AlphaScreen, 2 h | Potency, µM (series often up to 102 µM), hits mostly inhibitors | hit rate 8.8% among 350,000; note: nearly all actives have a fitted effect of over 75% in size
Target sequence (Q96KQ7 913-1193 limits assumed): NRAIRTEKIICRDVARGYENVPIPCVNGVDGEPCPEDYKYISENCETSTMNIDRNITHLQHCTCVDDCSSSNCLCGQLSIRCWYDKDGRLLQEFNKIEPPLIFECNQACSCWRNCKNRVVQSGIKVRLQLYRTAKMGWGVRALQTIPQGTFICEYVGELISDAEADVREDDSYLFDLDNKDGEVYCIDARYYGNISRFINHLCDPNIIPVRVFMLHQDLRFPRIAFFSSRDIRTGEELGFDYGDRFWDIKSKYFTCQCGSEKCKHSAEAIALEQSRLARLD
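Chemiluminescent proximity detection of H3K9 monomethylation, read after 10 min bead incubation in the dark. Reaction: 20 nM G9a, 500 nM biotin-H3K9 peptide, 20 uM SAM cofactor, 2 h, room temperature, following 15 min enzyme-compound preincubation.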
HP1b chromo inh = HP1-beta chromodomain-methylated histone interaction inhibition | hit rate 0.56% among 390,000 | P83916 | AID 540317 | AlphaScreen HP1-beta / biotin-H3K9me3 peptide binding | Potency, µM (titrated, usually from 114 µM), hits mostly inhibitors; note: nearly all actives have a fitted effect of over 70% in size
Target sequence (P83916 whole entry, looked up): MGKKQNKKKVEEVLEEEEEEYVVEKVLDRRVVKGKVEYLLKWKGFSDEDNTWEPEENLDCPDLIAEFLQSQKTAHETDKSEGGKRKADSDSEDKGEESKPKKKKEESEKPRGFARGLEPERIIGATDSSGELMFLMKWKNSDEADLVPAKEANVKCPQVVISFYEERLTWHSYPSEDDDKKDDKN
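Compound inhibition of the preformed complex between 50 nM HP1-beta and 50 nM biotinylated H3K9me3 peptide was read by AlphaScreen. Buffer was PBS pH 7.4 with 0.01% Tween-20. Incubations ran 30 min at room temperature, with 10 ug/mL donor/acceptor beads.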
CtBP-E1A inh = CtBP/E1A binding inhibition | AlphaScreen GST-E1A/His-CtBP binding, 1536-well; active compounds read low | activity change, % (concentration not given with the values) | hit rate 0.49% among 340,000 | AID 651724; in the data active = activity change below about -65%; inconclusive = mostly about -30% to -63%
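Steps: dispense buffer (Tris pH 8.0, NaCl 300 mM, TCEP 1 mM, BSA, Tween 20); add 5X protein mix (GST-E1A, His-CtBP, 125 nM each); pin 23 nL compound; 2 h at 37 °C, dark; add 5X beads (50 ug/mL); 1 h; read.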
JMJD2A Tudor = blocks the human JMJD2A Tudor domain. O75164. AlphaScreen JMJD2A-Tudor / H3K4me3 peptide binding. Potency, µM (doses to about 114 µM), actives largely listed as inhibitors. hit rate 4.4% among 390,000; note: nearly all actives have a fitted effect of over 50% in size
Six1-Eya2 blk = inhibitors of human Six1/Eya2 interaction | AlphaScreen GST-Six1/His-Eya2 binding, biochemical; active compounds read low | AID 651725 | Q15475+O00167 | hit rate 0.56% among 360,000 | activity change, % (no concentration beside the values); in the data active = activity change below about -65%; inconclusive = mostly about -30% to -63%
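Homogeneous AlphaScreen proximity assay pairing GST-Six1 with His-tagged Eya2 (added as 5X mix: 250 nM and 500 nM) in 50 mM Tris pH 8.0, 300 mM NaCl, 1 mM TCEP. Glutathione donor and nickel acceptor beads; 1 h, 37 °C, dark.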
Large screens that a line does not name were inactive. Unless noted, calls come from the whole dose curve; as a rule, active = well fitted inhibition curve with a large enough effect; inconclusive = small, poorly fitted or top-dose-only effect; inactive = no such curve, though single readings can be large or run the other way.

CSc1ncc(C(=O)NCc2ccc(C)cc2)c(-c2ccccc2)n1	none (no result: CtBP-E1A inh, Six1-Eya2 blk)
Cc1cc(NC(=O)c2cncc(Br)c2)n(-c2ccccn2)n1	BAZ2B block 50.1µM
CCn1cc(C(=O)Nn2cnnc2)c(=O)c2ccc(C)nc21	G9a block 50.1µM, JMJD2A Tudor inconclusive
Cc1nn(C(=O)c2c(F)cccc2F)c(C)c1S(=O)(=O)N1CCCCCC1	none (no result: CtBP-E1A inh, Six1-Eya2 blk)
CCOC(=O)CN1C(=O)S/C(=C/c2ccco2)C1=O	BAZ2B block inconclusive, G9a block inconclusive
CCOc1cccc(NC(=O)C2CC(=O)N(C)C(=Nc3cccc(OC)c3)S2)c1 (configuration not stated)	G9a block inconclusive (no result: CtBP-E1A inh, Six1-Eya2 blk)
CCOc1cc(CNc2ccc(N3CCOCC3)cc2)cc(Br)c1OCC	BAZ2B block 17.8µM, G9a block 25.1µM, HP1b chromo inh 44.7µM, CtBP-E1A inh -66.8, JMJD2A Tudor 20µM
O=C(NCc1ccccn1)C1CCCN(S(=O)(=O)c2ccccc2)C1 (configuration not stated)	G9a block 35µM
COCCNC(=O)c1ccc2c(=O)n(Cc3ccco3)c(SCC(=O)Nc3ccc(OC)cc3OC)nc2c1	JMJD2A Tudor 56µM
N#Cc1ccccc1S(=O)(=O)N1CCN(C(=O)CCNS(=O)(=O)c2ccc(Cl)cc2)CC1	none (no result: BAZ2B block, G9a block)
c1cc(Nc2ncnc3sc4c(c23)CCC4)ccn1	none
CCOc1ccc(C2C3=C(Nc4nc(N)[nH]c(=O)c42)c2ccccc2C3=O)cc1 (configuration not stated)	JMJD2A Tudor inconclusive, Six1-Eya2 blk -72
CN1CCN(c2ccc(NC(=O)CSc3nnnn3-c3ccccc3F)cc2)CC1	G9a block 79.4µM
CC1S/C(=N/N=C/c2ccco2)N(Cc2ccc(F)cc2)C1=O (configuration not stated)	BAZ2B block inconclusive, G9a block 50.1µM (no result: CtBP-E1A inh)
CCC1CCCCN1C(=O)COc1ccccc1NC(C)=O (configuration not stated)	G9a block 45µM
O=C(O)CCCC(=O)N1N=C(c2ccccc2)CC1c1ccc2c(c1)OCO2 (configuration not stated)	BAZ2B block inconclusive
COc1cccc(N=Nc2c(N)[nH][nH]c2=O)c1	G9a block 4.5µM
Fc1ccc(OCCCCCCN2CCCC2)cc1	none
CS(=O)(=O)N1CCCc2cc(C(=O)Nc3cccc(C(F)(F)F)c3)ccc21	none (no result: CtBP-E1A inh, Six1-Eya2 blk)
COc1ccccc1CN1CCNC(=O)C1CC(=O)N(C)Cc1nc(C)cs1 (configuration not stated)	G9a block 50.1µM
CC1(C)CCCN(C(=O)c2ccc3c(c2NCCO)C(=O)c2ccccc2C3=O)C1	BAZ2B block 14.1µM, G9a block 35.5µM, JMJD2A Tudor 39.8µM, Six1-Eya2 blk inconclusive
Nn1cnnc1N/N=C/c1ccc(F)cc1	G9a block 45µM (no result: CtBP-E1A inh)
Cc1cc(C)nc(N/N=C/C2=C(N3CCOCC3)C(=C/c3ccccc3)/CC2)n1	BAZ2B block inconclusive, G9a block 10µM
Cc1cc(C)c(C(=O)CSc2nnc(C)c(=O)[nH]2)cc1C	G9a block 40µM (no result: CtBP-E1A inh)
C(=N\N1CCOCC1)/c1nc(-c2ccccc2)n2ccccc12	BAZ2B block inconclusive, G9a block 18µM
CN(Cc1ccccc1)C(=O)Cn1nnc(-c2ccccc2)c1COc1ccccc1	none (no result: BAZ2B block, G9a block, HP1b chromo inh, JMJD2A Tudor)
Cc1[nH]nc2c1C(c1ccc(OC(=O)c3ccco3)cc1)C(C#N)=C(N)O2 (configuration not stated)	none
Cc1ccc(C)c(NC(=O)Cn2cc(S(=O)(=O)N3CCCC3)c(S(=O)(=O)N3CCCC3)c2)c1	none (no result: CtBP-E1A inh, Six1-Eya2 blk)
C=CCn1c(CNS(=O)(=O)c2ccc(Br)cc2)n[nH]c1=S	G9a block 31.6µM, JMJD2A Tudor 28.2µM
Cc1ccoc1C(=O)NCCNc1ccc(Cl)cc1[N+](=O)[O-]	BAZ2B block 45µM, G9a block 18µM, HP1b chromo inh inconclusive, JMJD2A Tudor inconclusive, Six1-Eya2 blk inconclusive
C/C(=N\NC(=O)c1cc(-c2cccs2)nc2ccccc12)c1ccccn1	BAZ2B block 5.6µM, CtBP-E1A inh -86, JMJD2A Tudor 28µM, Six1-Eya2 blk -82
CN(CC(=O)Nc1c(Cl)cccc1Cl)C(=O)CCNS(=O)(=O)c1ccccc1C(F)(F)F	none
CCCCOc1ccc(NC(=O)Nc2nnc(C)s2)cc1	G9a block 79µM (no result: CtBP-E1A inh)
CCC(/C=C1\Sc2ccc(OC)cc2N1CC)=C\c1sc2ccc(OC)cc2[n+]1CCCS(=O)(=O)[O-]	BAZ2B block 22µM, G9a block 20µM, JMJD2A Tudor inconclusive, Six1-Eya2 blk inconclusive
Cc1csc(CN(C)C(=O)CC2C(=O)NCCN2Cc2ccccc2C)n1 (configuration not stated)	none (no result: BAZ2B block, G9a block, HP1b chromo inh, JMJD2A Tudor)
O=C1CCCC/C1=C\Nc1ccccc1C(=O)O	G9a block 50µM, JMJD2A Tudor inconclusive
OCCCN1CNC(=S)NC1	none (no result: BAZ2B block, G9a block, HP1b chromo inh, JMJD2A Tudor)
N#C/C(=C\C1=C(N2CCOCC2)C(=C\c2ccc(Cl)cc2)/CC1)C(=O)Nc1ccccc1F	BAZ2B block 25µM, G9a block 10µM, HP1b chromo inh inconclusive
COc1ccc(CC(=O)Nc2cc(NC(=O)Cc3ccc(OC)c(OC)c3)cc(C(=O)O)c2)cc1OC	BAZ2B block inconclusive (no result: G9a block)
COc1cc(OC)c(OC)cc1/C=N/n1c(-c2n[nH]c3c2CCC3)n[nH]c1=S	G9a block 1.6µM, JMJD2A Tudor 3.2µM
O=C(Nc1nccs1)C(Br)C(Br)c1ccccc1 (configuration not stated)	G9a block 3.5µM
COCCNC(=O)C1(C)CCCN(C(=O)COc2ccccc2)C1 (configuration not stated)	none (no result: BAZ2B block, G9a block, HP1b chromo inh, JMJD2A Tudor)
Cc1ccc(NC(=O)C(CC(C)C)NS(=O)(=O)c2ccc3c(c2)oc(=O)n3C)c(C)c1 (configuration not stated)	none (no result: CtBP-E1A inh, Six1-Eya2 blk)
CC(=O)Nc1ccc(NC(=O)CSc2ccc(-c3cccs3)nn2)cc1	none
N#CCc1ccc(NC(=O)/C=C/c2ccc([N+](=O)[O-])o2)cc1	BAZ2B block inconclusive, G9a block 71µM, JMJD2A Tudor inconclusive
Cc1ccc(N(C)S(=O)(=O)c2cccc(C(=O)OCC(=O)N(C)Cc3ccccc3)c2)cc1	none (no result: BAZ2B block, G9a block, HP1b chromo inh, JMJD2A Tudor)
COc1ccccc1OCCOc1ccc(/C=C2\C(=N)N3N=C(S(C)(=O)=O)SC3=NC2=O)cc1	BAZ2B block 50µM, JMJD2A Tudor 22µM (no result: CtBP-E1A inh)

Bioassay records as filed in PubChem BioAssay.
